Screening results (PubChem)
Hits are enriched below; roughly 2.7% of the tested compounds scored in any of these assays.
PAFAH1B3 FP inh = blocks human PAF acetylhydrolase 1B catalytic subunit 3; Q15102; recombinant PAFAH1B3, FP-rhodamine probe, fluorescence polarization; inhibition, % at 3.39 µM; 0.28% of 340,000 active;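 active = inhibition above the screen-wide average of all tested compounds plus 3 SD, cut at about 25% in these data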
Target sequence (Q15102 whole entry, looked up): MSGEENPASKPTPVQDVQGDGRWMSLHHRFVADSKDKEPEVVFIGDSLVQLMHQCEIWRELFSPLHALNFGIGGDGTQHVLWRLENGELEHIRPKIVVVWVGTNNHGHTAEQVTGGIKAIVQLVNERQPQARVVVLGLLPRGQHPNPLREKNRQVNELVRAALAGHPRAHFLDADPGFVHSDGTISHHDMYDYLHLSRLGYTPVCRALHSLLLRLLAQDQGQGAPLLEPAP
PAFAH2 inh = inhibitors of human PAFAH2; recombinant PAFAH2, FP-rhodamine activity probe, fluorescence polarization; 0.99% of 340,000 active; Q99487; AID 492956; inhibition, % at 3.39 µM;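 active = inhibition above the mean over all tested compounds plus 3 SD, cut at about 30% in these data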;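 also: inhibitors block probe labeling of enzyme so polarization drops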
pPAFAH FP inh = inhibitors of human plasma PAF acetylhydrolase (pPAFAH) | Q13093 | recombinant pPAFAH, FP-rhodamine probe fluorescence polarization | inhibition, % at 3.39 µM | 1.5% of 330,000 active | AID 463082;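 active = inhibition above the mean inhibition across the screen plus 3 SD, cut at about 25% in these data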;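 also: inhibitors block binding of the rhodamine activity-based probe so polarization drops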
TCR-CD3 inh = human TCR-CD3 binding inhibition; AID 651800; TAMRA-labeled TCR probe fluorescence, biochemical; 0.37% of 360,000 active; inhibition, % at 9.4 µM; in the data active = inhibition above about 19%;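 also: recombinant mutant TCR 2C K166C tagged with TAMRA read by polarization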
PAFAH1B2 FP inh = PAFAH1B2 (human) inhibition | recombinant PAFAH1B2, FP-rhodamine activity probe, fluorescence polarization | inhibition, % at 3.39 µM | 1.2% of 340,000 active | AID 492953;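 active = inhibition above the mean of all tested compounds plus 3 SD, cut at about 24% in these data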
Target sequence (P68402 whole entry, looked up): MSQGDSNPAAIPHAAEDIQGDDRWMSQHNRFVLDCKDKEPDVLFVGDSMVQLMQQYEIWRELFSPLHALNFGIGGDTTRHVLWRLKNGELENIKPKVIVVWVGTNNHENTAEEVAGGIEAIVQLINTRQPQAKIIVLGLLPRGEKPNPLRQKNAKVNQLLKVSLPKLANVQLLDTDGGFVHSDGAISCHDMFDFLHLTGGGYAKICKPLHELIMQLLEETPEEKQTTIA
Numbers stand for hits; n = inactive; x = no result given.

SMILES	PAFAH1B3 FP inh	PAFAH2 inh	pPAFAH FP inh	TCR-CD3 inh	PAFAH1B2 FP inh
NS(=O)(=O)c1cccc(C(=O)NC2CCSc3ccccc32)c1 (stereo not given)	n	n	n	n	n
O=C(O)c1cc(NS(=O)(=O)c2cccs2)cc(NS(=O)(=O)c2cccs2)c1	n	n	n	n	25
COc1ccc(C(NC(=O)C(C)C)c2ccc3cccnc3c2O)cc1 (stereo not given)	n	n	n	n	n
CC1CN(C(=O)COC(=O)c2cncc(Br)c2)CC(C)O1 (stereo not given)	x	x	x	n	x
O=C(Nc1ccc(F)cc1F)c1cccc(C(=O)Nc2ccc(F)cc2F)n1	n	n	n	n	n
CN(CC(=O)Nc1ccc(N2CCOCC2)cc1)C(=O)CCc1ccccc1Cl	n	n	n	n	n
CC(O)CNc1nc2ccccc2n1CC(=O)NCCc1ccc(Cl)cc1 (stereo not given)	n	n	n	n	28
C[C@@H](NC(=O)[C@@H]1CCCN1C(=O)OC(C)(C)C)c1ccccc1	x	x	x	n	x
O=C(COc1ccc(Cl)cc1)N1CCN(S(=O)(=O)c2cc(F)ccc2F)CC1	x	x	x	n	x
S=C(NCCc1ccc(Cl)cc1)NC1CC1	n	n	n	n	42
Cc1ccnc(SCC(=O)Nc2sccc2C#N)n1	n	n	n	n	n
CC(C)C[C@H](NC(=O)c1ccc(Cl)c(Cl)c1)C(=O)N1CCC[C@H]1C(=O)NCc1ccccc1	x	x	x	n	x
CNc1c(NS(=O)(=O)c2ccc3c(c2)CCCC3)c(=O)oc2ccccc12	n	n	n	n	n
O=C(O)c1ccc(/C=N/NC(=O)c2ccc(NS(=O)(=O)c3cccs3)cc2)cc1	n	n	n	n	n
OC[C@@H]1CN(Cc2ccc(Cl)cc2)C[C@H](n2cnc3c(NC4CCC4)ncnc32)O1	x	x	x	n	x
COc1cccc([C@@H]2CC=C(C(=O)O)[C@H](c3ccccc3)N2S(=O)(=O)c2ccc(C)cc2)c1	n	n	n	n	n
CCOc1ccc(NS(=O)(=O)c2ccc(C(=O)N(C)CC(=O)Nc3ccc(C)cc3)cc2)cc1	n	n	33	n	n
COc1ccc(C(=O)O)cc1S(=O)(=O)N1CCCc2ccccc21	n	n	n	n	26
Cc1cc(Br)ccc1OCC(=O)NNC(=O)C(=O)Nc1ccccc1	n	n	n	n	27
O=c1[nH]c(CN2CCN(S(=O)(=O)c3ccc(Cl)cc3)CC2)nc2cc(Cl)ccc12	n	n	n	n	24.2
O=C1CS/C(=C\S(=O)(=O)c2ccc(Cl)cc2)N1	n	n	n	n	25
Oc1ccc(CNc2ccc(F)cc2)c2cccnc12	n	n	n	n	n
O=C(COC(=O)CCC(=O)c1cccs1)Nc1ccc(F)c(F)c1F	n	n	n	n	n
NC(=O)Nc1ccc(Oc2c(F)c(F)c(F)c(F)c2F)cc1	n	n	29	n	n
O=C(c1cc(-c2ccco2)on1)N1CCCc2ccccc21	n	n	25.2	n	n
SMILES	PAFAH1B3 FP inh	PAFAH2 inh	pPAFAH FP inh	TCR-CD3 inh	PAFAH1B2 FP inh
CN1CCN(c2cc(N3CCN(C(=O)c4ccco4)CC3)c3c4c(onc24)-c2ccccc2C3=O)CC1	n	n	n	x	n
O=C(NCc1ccccc1)C12CC3CC(CC(Br)(C3)C1)C2	n	n	n	n	35
CCCCNc1c(-c2ccc(OC)c(Sc3ccc(OC)cc3)c2)nc2cnccn12	n	n	n	n	n
OC(c1ccco1)c1nc(-c2cccs2)cs1 (stereo not given)	x	x	x	n	x
CC(C)=C1CCC(C)CC1=NNC(N)=S (stereo not given)	n	n	x	n	27
CCNC(=S)N/N=C1\C(=O)c2cccc3cccc1c23	n	n	n	n	n
Cc1ccc(NC(=O)CN(C)C(=O)c2ccc(NS(=O)(=O)c3cccc([N+](=O)[O-])c3)cc2)cc1	n	n	n	n	n
Cc1ccc(C(=O)N2CCN(S(=O)(=O)c3sc(C(=O)O)c(C)c3C(=O)O)CC2)s1	n	n	n	n	n
COc1ccc(F)cc1S(=O)(=O)NCC(c1ccco1)N1CCc2ccccc2C1 (stereo not given)	n	n	n	n	n
CC(NC(=O)COC(=O)c1ccc([N+](=O)[O-])s1)c1ccccc1 (stereo not given)	n	n	24.9	n	n
COC(=O)C1=C(C)N(Cc2ccc(Br)cc2)C(=S)NC1c1cccc(Br)c1 (stereo not given)	x	x	x	n	x
O=S(=O)(NCC(c1ccc2c(c1)OCO2)N1CCOCC1)c1ccc(Br)cc1 (stereo not given)	n	n	n	n	25
Cc1cc(CSCc2ccc(Cl)cc2)no1	n	n	n	n	27.4
CCC(c1ccc(O)c(O)c1)C(CC)c1ccc(O)c(O)c1 (stereo not given)	n	n	x	x	27
O=C(NCc1cccnc1)C(=O)Nc1nc(C23CC4CC(CC(C4)C2)C3)cs1	n	n	n	n	33
O=C(COC(=O)c1ccc([N+](=O)[O-])s1)NCCc1ccccc1	32.2	34.2	n	x	n
Cc1ccc(S(=O)(=O)Nc2ccc3oc(=O)sc3c2)c(C)c1	n	n	n	n	28.0
COC(C(=O)Nc1ccnn1C1CCN(C(=O)c2ccc(C=O)cc2)CC1)c1ccccc1 (stereo not given)	n	n	n	n	n
Cc1cc2[nH]c(=O)c(=O)[nH]c2cc1S(=O)(=O)NC1CCC(C)CC1 (stereo not given)	n	n	n	n	25.7
CCOC(=O)N1CCN(C2=C(NS(=O)(=O)c3ccc(C)cc3)C(=O)c3ccccc3C2=O)CC1	n	n	n	n	n
Cc1ccc(C(=O)/C=C/c2cc(Br)cc(Br)c2O)o1	n	34	31	n	n
O=C(c1cc(-c2ccco2)on1)N1CCc2ccccc2C1	n	n	29.9	n	n
O=[N+]([O-])c1cc([N+](=O)[O-])c(Oc2ccc(Br)cc2Br)cc1NN1CCCCC1	n	n	n	n	n
Cc1cc(C)c2nc(NNC(=O)c3ccc(S(=O)(=O)N4CCCC(C)C4)cc3)sc2c1 (stereo not given)	n	n	29	n	n
COc1ccc(C(=O)c2sc3nc(-c4ccccc4)ccc3c2N)cc1OC	n	n	30	n	n
SMILES	PAFAH1B3 FP inh	PAFAH2 inh	pPAFAH FP inh	TCR-CD3 inh	PAFAH1B2 FP inh
O=C(O)c1nn(CCOc2ccc(Br)cc2)c(=O)c2ccccc12	n	n	n	n	27
Cc1ccc(/C=C2\SC(=S)N(C3CCS(=O)(=O)C3)C2=O)o1 (stereo not given)	n	n	n	n	n
C=C(C)CN1C(=O)C(C)SC1=NN=C1SCC(=O)N1C (stereo not given)	x	x	x	n	x
O=C(NCCS(=O)(=O)c1ccc(Br)cc1)c1ccc(Cl)cc1	n	n	n	n	28
CC1CCc2c(sc(NC(=O)c3ccc(Cn4cc([N+](=O)[O-])cn4)o3)c2C#N)C1 (stereo not given)	n	n	31	n	n
O=C(OC1CCOC1=O)c1cccc(S(=O)(=O)Nc2cccc(Cl)c2)c1 (stereo not given)	n	n	27	n	n
CC(C)C(NC(=O)C12CC3CC(CC(C3)C1)C2)C(=O)O (stereo not given)	n	n	n	n	26
CCc1ccc(Nc2n[n+](C)c(-c3ccncc3)s2)cc1	n	n	n	n	n
